“And” between values parts separate entries of the source, which are not always exact repeats. Identical values can stand only once. Records with an inconclusive call do not appear. The source made the active and inactive calls. Unless noted, the call rests on the fitted dose curve; in most records, active means well fitted curve in the direction sought with a large enough effect; inconclusive means small, poorly fitted or top-dose-only effect, or another doubt; inactive means no such curve, though single readings can be large; an effect the other way counts as inactive or inconclusive.

The target in experiment [1] is Glucocorticoid receptor (Homo sapiens) (UniProt P04150). As to the kind of experiment: qHTS assay for small molecule agonists of glucocorticoid receptor signaling (AID 588532; active means well fitted curve in the direction sought with a large enough effect in the signal ratio, with a control signal flat; the % refers to the signal ratio;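 further: 100% = dexamethasone at 0.1 µM and 0% = DMSO only wells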). The following applies: HeLa MMTV-bla, beta-lactamase ratio, agonist, 18 h; stronger effect = higher value; percent of dexamethasone control, DMSO zero. Summed up:
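Titration series, up to 92 uM, applied to GRE-bla HeLa cells for 18 h at 37 C. Detection by CCF4 FRET substrate after 2 h at RT.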
A general note: qHTS replaces the single test concentration by a dilution series.

A short description of experiment [2]: qHTS assay for small molecule antagonists of peroxisome proliferator-activated receptor delta signaling (AID 588535; active means well fitted inhibition curve with a large enough effect in the signal ratio, with a control signal flat, not every such curve was filed as active; the % refers to the signal ratio;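 on max response: cells co-treated with a PPAR-delta agonist as stimulator during compound exposure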). The following applies: HEK293T PPARd-UAS-bla, beta-lactamase FRET ratio, 18 h; 460 nm channel. The gist of the method:
(§1)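 Inhibition of PPAR-delta response element-driven beta-lactamase expression is measured in HEK293T cells exposed to a compound titration series for 18 hrs at 37 C. Half-maximal inhibition comes from Hill equation fitting.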

The target in experiment [3] is Peroxisome proliferator-activated receptor delta (Homo sapiens) (UniProt Q03181). The description is as above. To be noted: HEK293T PPARd-UAS-bla, beta-lactamase FRET ratio, 18 h; series mostly up to 76.7 µM. Summed up: as §1
Sequence of Peroxisome proliferator-activated receptor delta (Homo sapiens) (Q03181 whole entry, looked up): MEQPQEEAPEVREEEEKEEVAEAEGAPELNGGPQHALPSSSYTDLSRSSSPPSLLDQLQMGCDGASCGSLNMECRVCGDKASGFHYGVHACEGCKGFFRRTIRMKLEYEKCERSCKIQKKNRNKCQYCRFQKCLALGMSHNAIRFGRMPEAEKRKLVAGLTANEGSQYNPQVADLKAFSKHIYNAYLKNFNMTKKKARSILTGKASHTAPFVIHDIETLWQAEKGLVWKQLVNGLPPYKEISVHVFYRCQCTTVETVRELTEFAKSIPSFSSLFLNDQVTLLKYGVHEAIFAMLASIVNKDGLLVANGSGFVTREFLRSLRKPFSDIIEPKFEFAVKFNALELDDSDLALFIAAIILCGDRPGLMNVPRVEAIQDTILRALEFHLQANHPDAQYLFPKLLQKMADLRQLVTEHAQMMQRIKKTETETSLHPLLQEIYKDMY
Experiment [4] concerns the target Vitamin D3 receptor (Homo sapiens) (UniProt P11473). As to the kind of experiment: qHTS assay for small molecule antagonists of vitamin D receptor signaling (AID 588541; calls by dose curve;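 further: receptor activated by calcitriol during compound treatment; on the % scale 0 is the no-effect control and ±100 the full control effect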). The following applies: HEK293T VDR-UAS-bla, beta-lactamase ratio, antagonist mode; series mostly up to 76.7 µM. The gist of the method: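 VDR-UAS-bla HEK293T cells (2000/well, 2% charcoal-stripped FBS) were treated with titrated compounds plus 1-alpha,25-dihydroxyvitamin D3 (50 nM or 3 nM final) for 16 h at 37 C. CCF4 beta-lactamase fluorescence was read; Hill fits gave IC50.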

Experiment [5] has as its target Thyroid hormone receptor beta (Homo sapiens) (UniProt P10828). Kind of experiment: qHTS assay for small molecule antagonists of thyroid hormone receptor beta signaling (AID 588547; active means well fitted inhibition curve with a large enough effect in the signal ratio, with a control signal flat, not every such curve was filed as active; the % refers to the signal ratio;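 further: cells stimulated with 0.4 nM T3 agonist during compound exposure; on the % scale 0 is the no-effect control and ±100 the full control effect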). To be noted: TR-UAS-bla HEK293, beta-lactamase ratio, antagonist mode, 18 h. Summed up: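 TR-UAS-bla GripTite HEK293 cells in 2% charcoal/dextran FBS medium were preincubated 4 h at 37 C, given compound (0.59 nM to 92 uM) plus 0.4 nM T3 (final) for 18 h, then CCF4 for 2 h at RT; Hill fit gave IC50.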

The nature of experiment [6]: qHTS assay for small molecule activators of the p53 signaling pathway (AID 651743; active means well fitted activation curve with a large enough effect in the signal ratio, not every such curve was filed as active; the % refers to the signal ratio; further: % of control where 0% means no effect). To be noted: HCT-116 p53RE-bla, beta-lactamase FRET ratio, 16 h; activation: stronger effect = higher value. The gist of the method:
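Agonist-mode quantitative HTS in HCT-116 cells carrying a p53-response-element beta-lactamase reporter; 16 h compound treatment at 37 C, then FRET substrate loading for 2 h at room temperature and fluorescence read.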

The nature of experiment [7]: qHTS assay for environmental chemicals that activate the Aryl hydrocarbon Receptor (AhR) signaling pathway (AID 651777). Further: % of control where 0% means no effect; nearly all actives have a fitted effect of over 15% in size. The following applies: 1A2-DRE human hepatoma cells, luciferase, 24 h; activation: stronger effect = higher value. Summed up: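 Induction of CYP1A2 transcription through AhR is detected by luciferase in 1A2-DRE hepatoma cells. Compounds or DMSO act for 24 hr at 37 C before a 30 min One-Glo step at room temperature.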

The target of experiment [8] is Peroxisome proliferator-activated receptor alpha (Homo sapiens) (UniProt Q07869). As to the kind of experiment: qHTS assay for small molecule agonists of the peroxisome proliferator-activated receptor alpha (PPARalpha) signaling pathway (AID 651778). Further: potency means the concentration at half of the fitted maximal effect. On max response: % of control where 0% means no effect. The following applies: PathHunter PPARalpha complementation, chemiluminescence, 6 h; max response: stronger effect = higher value. The gist of the method: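 Cells plated at 2,000/well and held overnight at 37 C, 5% CO2, then compound added by pin tool for 6 hr; after PathHunter detection reagent and 60 min at room temperature, chemiluminescence from enzyme complementation was read.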
Sequence of Peroxisome proliferator-activated receptor alpha (Homo sapiens) (Q07869 whole entry, looked up): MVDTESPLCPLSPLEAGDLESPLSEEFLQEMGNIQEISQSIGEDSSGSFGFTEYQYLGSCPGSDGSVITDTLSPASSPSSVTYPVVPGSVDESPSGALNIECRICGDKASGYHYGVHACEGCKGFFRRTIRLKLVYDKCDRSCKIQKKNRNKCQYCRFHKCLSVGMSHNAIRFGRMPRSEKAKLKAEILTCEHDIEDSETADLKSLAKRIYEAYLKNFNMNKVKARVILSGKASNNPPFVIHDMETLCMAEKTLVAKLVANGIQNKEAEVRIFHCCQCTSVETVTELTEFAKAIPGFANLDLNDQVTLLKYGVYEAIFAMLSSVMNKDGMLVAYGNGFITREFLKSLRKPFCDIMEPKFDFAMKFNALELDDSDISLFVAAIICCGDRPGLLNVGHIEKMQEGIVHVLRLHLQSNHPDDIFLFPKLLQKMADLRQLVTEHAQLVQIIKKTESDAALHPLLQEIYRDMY

A short description of experiment [9]: qHTS assay for small molecule agonists of the antioxidant response element (ARE) signaling pathway measured by Nrf2-dependant transcriptional activity - cell viability counter screen (AID 720653; active means well fitted curve in the direction sought with a large enough effect in the repeat runs; an effect the other way counts as inactive or inconclusive; further: on the % scale 0 is the no-effect control and ±100 the full control effect). The following applies: ARE-bla HepG2 viability, CellTiter-Glo ATP luminescence, 16 h; max response: stronger effect = lower value. The gist of the method: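 ARE-bla HepG2 cells (2,000/well) rested 5 hrs at 37C/5% CO2, then exposed to compounds in DMSO for 16 hrs. Viability was read in the same wells as intracellular ATP by luminescence, 30 min at room temperature after reagent addition.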

Experiment [10] is described as follows: qHTS assay for cell viability of HEK293 cells (AID 743288). Further: on the % scale 0 is the no-effect control and ±100 the full control effect; nearly all actives have a fitted effect of over 50% in size. To be noted: ATP luminescence (CellTiter-Glo), 18 h; max response: stronger effect = lower value. Summed up:
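Steps: plate 2,000 parental HEK293 cells per well; incubate ≥5 h, 37 C; add compounds in DMSO; incubate 18 h, 37 C; add CellTiter-Glo; wait 30 min at room temperature; read luminescence.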

Experiment [11] in a line: qHTS assay for cell viability of the p53RE-bla HCT-116 cell line (AID 743292). Further: on the % scale 0 is the no-effect control and ±100 the full control effect; nearly all actives have a fitted effect of over 55% in size. The following applies: p53RE-bla HCT-116 viability, ATP luminescence, 16 h; series mostly up to 95 µM. The gist of the method: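 In this qHTS counter-screen, metabolically competent p53RE-bla HCT-116 cells were counted via their ATP content. Compounds were applied for 16 h at 37 C and luciferase-coupled luminescence was measured.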

The target of experiment [12] is Nuclear receptor subfamily 1 group I member 2 (Rattus norvegicus) (UniProt Q9R1A7). Kind of experiment: qHTS assay for small molecule activators of the rat pregnane X receptor (rPXR) signaling pathway (AID 651751; call rule not given here; further: 0% is about no effect). The following applies: rPXR reporter cells, luciferase (One-Glo), 24 h.
Sequence of Nuclear receptor subfamily 1 group I member 2 (Rattus norvegicus) (Q9R1A7 whole entry, looked up): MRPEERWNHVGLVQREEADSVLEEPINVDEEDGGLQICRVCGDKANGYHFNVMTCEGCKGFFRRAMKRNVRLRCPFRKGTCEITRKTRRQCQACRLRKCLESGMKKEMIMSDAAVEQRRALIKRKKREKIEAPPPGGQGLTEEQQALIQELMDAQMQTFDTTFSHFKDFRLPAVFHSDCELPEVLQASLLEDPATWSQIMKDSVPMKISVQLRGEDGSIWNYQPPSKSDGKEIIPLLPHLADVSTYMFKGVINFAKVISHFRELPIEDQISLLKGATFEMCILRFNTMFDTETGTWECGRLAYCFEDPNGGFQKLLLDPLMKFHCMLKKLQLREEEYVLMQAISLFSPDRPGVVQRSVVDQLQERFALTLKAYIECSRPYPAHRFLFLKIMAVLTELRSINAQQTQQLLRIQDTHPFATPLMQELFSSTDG
Experiment [13] can be described thus: qHTS assay for small molecule activators of the human pregnane X receptor (PXR) signaling pathway (AID 720659; call rule not given here; further: 0% is about no effect). To be noted: DPX-2 HepG2 CYP3A4-luciferase, 24 h; series mostly up to 92.3 µM.
Experiment [14] has as its target Peroxisome proliferator-activated receptor gamma (Homo sapiens) (UniProt P37231). Kind of experiment: qHTS assay for small molecule agonists of peroxisome proliferator-activated receptor gamma signaling (AID 588536; active means well fitted curve in the direction sought with a large enough effect in the signal ratio, with a control signal flat, not every such curve was filed as active; the % refers to the signal ratio;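 further: 0% = DMSO basal wells and 100% = rosiglitazone at 2 µM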). The following applies: HEK293 PPARg-UAS-bla, beta-lactamase ratio, 16 h, percent of rosiglitazone response, DMSO as zero; series mostly up to 76.7 µM. Summed up:
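Using GeneBLAzer HEK293 cells, response was quantified by CCF4 fluorescence and normalized between basal DMSO (0%) and rosiglitazone 2 uM (100%); curves yielded half-maximal stimulation concentration and efficacy.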

In experiment [15] the target is Vitamin D3 receptor (Homo sapiens) (UniProt P11473). Kind of experiment: qHTS assay for small molecule agonists of vitamin D receptor signaling (AID 588543; calls by dose curve;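 further: 0% = DMSO basal and 100% = reference agonist control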). To be noted: HEK293T VDR-UAS-bla, beta-lactamase ratio, 16 h; series mostly up to 76.8 µM. Summed up:
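VDR-UAS-bla HEK293T cells, 2000/well, 2% charcoal-stripped FBS; compound titration 16 h at 37 C; CCF4 beta-lactamase ratio read. Normalized to 50 nM 1-alpha,25-dihydroxyvitamin D3 (100%) and DMSO; Hill fit gives EC50, efficacy.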

Experiment [16] is described as follows: qHTS assay for small molecule agonists of retinoid X receptor alpha signaling (AID 588544). To be noted: HEK293T RXRa-UAS-bla, beta-lactamase reporter, 18 h; 530 nm emission.
The target in experiment [17] is Thyroid hormone receptor beta (Homo sapiens) (UniProt P10828). Kind of experiment: qHTS assay for small molecule agonists of thyroid hormone receptor beta signaling (AID 588545; calls by dose curve;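 further: 0% = DMSO only and 100% = 10 nM T3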). To be noted: TR-UAS-bla GripTite HEK 293, beta-lactamase ratio, agonist mode, 18 h; series mostly up to 76.7 µM. Summed up: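 Stimulation of a TR-driven beta-lactamase reporter was quantified in GripTite HEK 293 cells. Compound series ran for 18 hrs; curves were normalized to T3 and DMSO controls and fitted to yield EC50.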
Sequence of Thyroid hormone receptor beta (Homo sapiens) (P10828 whole entry, looked up): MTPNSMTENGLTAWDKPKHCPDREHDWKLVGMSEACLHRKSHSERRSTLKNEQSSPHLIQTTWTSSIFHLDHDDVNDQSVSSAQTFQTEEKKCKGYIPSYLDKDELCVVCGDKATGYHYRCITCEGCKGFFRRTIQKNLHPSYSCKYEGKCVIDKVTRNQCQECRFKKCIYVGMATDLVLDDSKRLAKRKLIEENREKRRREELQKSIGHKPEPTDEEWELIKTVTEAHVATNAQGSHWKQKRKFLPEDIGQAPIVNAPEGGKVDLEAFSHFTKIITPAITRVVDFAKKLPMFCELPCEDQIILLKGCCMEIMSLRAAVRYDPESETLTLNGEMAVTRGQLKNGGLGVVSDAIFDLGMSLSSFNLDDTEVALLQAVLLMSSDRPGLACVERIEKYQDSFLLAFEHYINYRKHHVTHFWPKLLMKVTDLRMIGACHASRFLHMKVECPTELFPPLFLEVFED

Experiment [18] can be described thus: qHTS assay for small molecule antagonists of retinoid X receptor alpha signaling (AID 588546; active means well fitted inhibition curve with a large enough effect in the signal ratio, with a control signal flat, not every such curve was filed as active; the % refers to the signal ratio;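 further: cells stimulated with 9-cis-retinoic acid as agonist; on the % scale 0 is the no-effect control and ±100 the full control effect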). The following applies: HEK293T RXRa-UAS-bla, beta-lactamase ratio, antagonist mode; measured here: W530 green channel, cytotoxicity proxy. The gist of the method: (§2)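 Beta-lactamase reporter inhibition, read as CCF4 fluorescence ratio (ex 405, em 460/530 nm) after 2 h at RT. HEK293T UAS-bla cells, 2500/well, were stimulated with 9-cis-RA at 500 or 100 nM final alongside test compound for 18 h at 37 C.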

Experiment [19] deals with Retinoic acid receptor RXR-alpha (Homo sapiens) (UniProt P19793). The experiment is described as above. The following applies: HEK293T RXRa-UAS-bla, beta-lactamase ratio, antagonist mode. Summed up:
as §2

Experiment [20] is described as follows: qHTS assay for small molecule agonists of the antioxidant response element (ARE) signaling pathway measured by Nrf2-dependant transcriptional activity (AID 720636; active means well fitted curve in the direction sought with a large enough effect in the repeat runs; an effect the other way counts as inactive or inconclusive;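 further: HepG2 cells with an ARE-driven luciferase reporter; % of control where 0% means no effect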). The following applies: ARE-luc HepG2, Nrf2 luciferase reporter, 16 h; series mostly up to 92.4 µM. The gist of the method:
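We exposed ARE-luc HepG2 cells, seeded in assay medium with 1% dialyzed FBS and allowed 6 hr to adhere, to test compounds overnight (16 hr, 37 C) before measuring luciferase with ONE-Glo.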

Sequence of Glucocorticoid receptor (Homo sapiens) (P04150 whole entry, looked up): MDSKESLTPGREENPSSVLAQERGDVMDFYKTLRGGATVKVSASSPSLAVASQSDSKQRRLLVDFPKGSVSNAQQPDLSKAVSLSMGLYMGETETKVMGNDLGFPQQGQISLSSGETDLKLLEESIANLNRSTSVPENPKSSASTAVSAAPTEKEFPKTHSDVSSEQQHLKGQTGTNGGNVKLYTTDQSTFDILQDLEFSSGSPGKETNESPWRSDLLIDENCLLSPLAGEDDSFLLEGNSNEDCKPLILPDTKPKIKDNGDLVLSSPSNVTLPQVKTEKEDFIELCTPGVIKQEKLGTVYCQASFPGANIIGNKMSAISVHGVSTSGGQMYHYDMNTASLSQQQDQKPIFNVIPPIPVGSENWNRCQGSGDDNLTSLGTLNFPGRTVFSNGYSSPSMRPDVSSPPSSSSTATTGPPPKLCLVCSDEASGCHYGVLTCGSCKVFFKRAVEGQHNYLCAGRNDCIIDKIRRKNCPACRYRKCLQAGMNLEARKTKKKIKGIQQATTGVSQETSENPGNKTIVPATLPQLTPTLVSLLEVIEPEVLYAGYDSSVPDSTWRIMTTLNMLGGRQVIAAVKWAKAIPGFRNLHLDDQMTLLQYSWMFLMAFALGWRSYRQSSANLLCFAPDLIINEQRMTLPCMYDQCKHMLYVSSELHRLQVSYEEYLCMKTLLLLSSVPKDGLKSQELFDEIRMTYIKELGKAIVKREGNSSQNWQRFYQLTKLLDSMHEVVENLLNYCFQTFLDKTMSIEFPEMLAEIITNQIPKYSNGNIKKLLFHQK
Sequence of Peroxisome proliferator-activated receptor gamma (Homo sapiens) (P37231 whole entry, looked up): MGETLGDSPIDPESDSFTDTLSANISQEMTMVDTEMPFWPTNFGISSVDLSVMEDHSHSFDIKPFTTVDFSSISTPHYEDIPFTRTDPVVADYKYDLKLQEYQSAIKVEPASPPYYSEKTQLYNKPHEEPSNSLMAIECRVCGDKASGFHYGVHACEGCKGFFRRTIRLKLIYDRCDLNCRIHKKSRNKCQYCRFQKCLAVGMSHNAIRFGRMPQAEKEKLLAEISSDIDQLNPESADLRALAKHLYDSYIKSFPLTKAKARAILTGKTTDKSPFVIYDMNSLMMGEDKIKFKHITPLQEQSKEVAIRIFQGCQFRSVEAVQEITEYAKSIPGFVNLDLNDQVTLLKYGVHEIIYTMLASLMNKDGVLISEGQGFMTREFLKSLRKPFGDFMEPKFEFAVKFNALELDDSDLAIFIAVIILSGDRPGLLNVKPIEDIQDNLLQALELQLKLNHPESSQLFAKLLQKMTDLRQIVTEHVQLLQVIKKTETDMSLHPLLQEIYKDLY
Sequence of Vitamin D3 receptor (Homo sapiens) (P11473 whole entry, looked up): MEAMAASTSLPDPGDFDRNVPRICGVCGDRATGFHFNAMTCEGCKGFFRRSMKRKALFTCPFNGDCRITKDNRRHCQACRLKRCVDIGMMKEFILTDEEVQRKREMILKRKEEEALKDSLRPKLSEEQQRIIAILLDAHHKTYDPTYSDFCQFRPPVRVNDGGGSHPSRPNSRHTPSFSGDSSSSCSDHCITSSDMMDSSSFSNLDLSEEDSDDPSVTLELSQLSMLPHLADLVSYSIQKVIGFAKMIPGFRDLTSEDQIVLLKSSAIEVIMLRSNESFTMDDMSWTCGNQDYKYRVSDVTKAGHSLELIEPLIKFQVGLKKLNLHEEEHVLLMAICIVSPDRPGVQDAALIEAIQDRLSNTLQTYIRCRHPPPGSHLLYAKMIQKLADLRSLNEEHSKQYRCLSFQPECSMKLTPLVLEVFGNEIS
Sequence of Retinoic acid receptor RXR-alpha (Homo sapiens) (P19793 whole entry, looked up): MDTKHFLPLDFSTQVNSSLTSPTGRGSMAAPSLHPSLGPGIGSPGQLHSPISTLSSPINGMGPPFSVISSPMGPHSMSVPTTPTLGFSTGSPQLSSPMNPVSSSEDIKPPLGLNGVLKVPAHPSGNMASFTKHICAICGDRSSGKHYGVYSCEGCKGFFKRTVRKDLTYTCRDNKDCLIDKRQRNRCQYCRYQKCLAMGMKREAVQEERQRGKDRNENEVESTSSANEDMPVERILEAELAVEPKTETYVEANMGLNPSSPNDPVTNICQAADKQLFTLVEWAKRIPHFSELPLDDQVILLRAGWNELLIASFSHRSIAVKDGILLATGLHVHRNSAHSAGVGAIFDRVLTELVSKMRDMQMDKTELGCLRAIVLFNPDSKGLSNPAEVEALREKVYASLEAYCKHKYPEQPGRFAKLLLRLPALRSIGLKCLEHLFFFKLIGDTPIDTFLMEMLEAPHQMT

Turning to `CCOC(=O)[C@H](C)Oc1ccc(Oc2nc3ccc(Cl)cc3o2)cc1`, the activation in [1] is 0.281% (inactive); in experiment [6] it was -9.98% (inactive); in [7] it was 13.7% (inactive). Also, the max response was 24.7% in experiment [2]; -1.02% (inactive) in [8]; 0.626% (inactive) in experiment [9]; -6.11% (inactive) in [10]; -0.698% (inactive) in [12]. The Potency result in [3], in experiment [4] and in experiment [11] was “inactive” each time. In addition, the activity change % (negative = inhibition) in experiment [5] was -0.0371% (inactive). In addition, the result in experiment [13] was inactive.
As for `CO[Si](CCCOCC1CO1)(OC)OC` (centres undefined), the results for the activation in experiment [1], in experiment [6] and in experiment [7] were -3.61% (inactive), 1.09% (inactive) and -0.88% (inactive), respectively. The max response in experiment [2] is 37.6%; in [16], -16.2%; in [18], -4.61%; in experiment [19], -3% (inactive); in experiment [9] it was -2.05% (inactive); in experiment [10], -2.39% (inactive). Besides, the Potency result in experiment [3], in experiment [17], in [20] and in [11] was “inactive” each time. For the same compound, the outcome in [14] and in [15] was inactive. The activity change % (negative = inhibition) in experiment [5] was 7.57% (inactive). In addition, in experiment [8], the Potency is 39.8 µM (active).
As to `CCCCCCCCCC(=O)OC`, the max response in experiment [2] is -5.35%; in experiment [16], -16.2%; in [18], -11.2%; in experiment [19], 2.82% (inactive); in experiment [8], 1.96% (inactive); in [9], -16.8% (inactive). In addition, the values for the max response in [10] and in experiment [12] were -11.5% (inactive) and -1.31% (inactive), respectively. Further, the Potency entry in experiment [3], in experiment [17], in [20] and in experiment [11] was “inactive” each time. The outcome in [14] and in [13] was inactive. In addition, in [7], the activation is 0.259% (inactive).
Turning to `CC(C)Nc1nc(N)nc(Cl)n1`, the activation is -6.58% (inactive) and -7.33% (inactive) in experiment [1]; -1.43% (inactive) and -0.514% (inactive) in experiment [6]; 1.51% (inactive) and -1.55% (inactive) in [7]. Also, the max response in experiment [2] is 2.88% and -10.4%; in experiment [16], 2.38% and -17.2%; in experiment [18], -2.6% and -6.07%; in experiment [8], -0.394% (inactive) and -2.37% (inactive); in [9] it was -6.9% (inactive) and -10.3% (inactive); in experiment [10], -6.34% (inactive) and -4.35% (inactive). Moreover, the max response in [12] was 4.66% (inactive) and -2.32% (inactive). For the same compound, the Potency entry in experiment [3], in experiment [4], in experiment [17], in experiment [20] and in experiment [11] was “inactive” each time. Further, the outcome in experiment [14], in experiment [15] and in experiment [13] was inactive. In experiment [5], the activity change % (negative = inhibition) was -8.47% (inactive) and 11% (inactive).

The record behind these values is PubChem BioAssay (NCATS).
